# From PubChem BioAssay AID1159506 (National Center for Advancing Translational Sciences (NCATS), 2015)
# The full ranking holds about 59,000 sequences; the median of the read-out is about -0.00055, and the lowest 2% start at about -2. The sample as a whole holds a higher share of the lowest values than the screen did.
# Test: Identification of proteins required for the processing of the EWS-FLI1 nascent transcript;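 note: robust z of luciferase light less the median z of siRNAs with the same seed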
# Settings: TC32 Ewing sarcoma NR0B1-luc vs CMV-luc (EWS-FLI1 target promoter against control promoter), 48 h; screened at 20 nM (by protocol)
# Method in brief: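 Three siRNAs per gene, each in a separate well at 20 nM, were transfected into TC32 cells bearing either reporter construct. Luminescence was measured two days on, and per-gene comparison relied on seed-corrected Z values.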
row,Sequence,seed-corrected z-score
1,UAAAUGACAUGCAGGAUUG against C17orf102,-0.0252
2,AAAGCGACAUUGUUUGACC against COPB2,-2.18
3,UCUUUGUACGCAUCAAGUG against NPY1R,-0.0164
4,UUAGUUGCUGACUUUCUCC against TRAPPC9,-2.06
5,AAAGUUGGAAUACCGAGGU against C15orf61,0.00537
6,UUAGUUGAGGGUGAUCCCG against MXRA5,0.422
7,UUAGUUGCACCCAAAUCCA against CCDC17,-2.22
8,UAAUCCUGACUUUCAAUUG against PAGE3,-0.446
9,UAUGCGGACCAAGUUGUCU against TMEM72,0.195
10,UUUGGGUAGAGGCCGAAUG against DNAJC13,-2.18
11,UUUGCAAUUGAGGUGAGGC against ANP32D,-0.262
12,UUACUGUGCUGUCUAGACC against TMEM79,1.12
13,UUCGCAUUUGUAUUCGACC against GNB4,0.0257
14,UAGUUGGUGAGGAUCACGG against REN,-0.578
15,UUUGAUUCCAUGUAGCUGU against MTCP1,0.871
16,UUAUUGAUGCGUUGAUUUG against CCDC88C,0.00274
17,UGGGUGUCCAUUCUCGAGC against PPP1R18,1.72
18,UUUGCAGCUAGUGAUGCGC against ABHD8,-0.567
19,UUACGGAUCAUGUGGUCUU against SCNN1B,0.029
20,UCCAUGUCAUGUAAAUUUC against MR1,-0.441
21,UUGUAUGAUUUUGCAAUUG against LINC01014,-0.168

row,Sequence,seed-corrected z-score
1,AAAGGUCAAUUCUUGAUGG against OR2L8,1.81
2,UUUUCCUUAAUUAACGGCA against DTYMK,-0.22
3,UCAGGGUGCAGCAUGAAUC against LOC338667,0.765
4,ACCUUAGUAAGAUCCAUUC against OSBPL9,0.727
5,UCAUCGUCUACUUCCAUUG against BPTF,-1.63
6,UACCAGUCAGGGUCUUCAC against UBC,-8.62
7,UGCAUGUCGGGAUAGUUGC against GRIN2D,0.123
8,UCUUCGGUCAUGAAUGAGG against TAT,-0.586
9,AGAUGUGAUAGUGCUCUGG against TMEM52B,-2.02
10,UAUCAUAUUUAAGAGACUG against TSSC1,0.912
11,UUGGUUGGAACUACUUACG against STARD9,-3.22
12,UCUUUCUUUAGUCUGAGUG against NMUR2,0.78
13,ACCGUUACAUAUUCUAUCC against SUPT6H,-4.84
14,UUCGAUUCCAAGCCUUACG against CCDC113,0.591
15,UUCUCGUGCACUGUCAAAG against SMU1,-3.77
16,UUUAUAGUCAAUGGUAUUG against TAF1D,-0.19
17,UCAUGUAAUCUAGCGAUCG against ENTHD1,0.768
18,AGUAUUAUCACGUUAGUGG against NUP88,-0.85
19,UUUUUCUUCACAGGUGUUU against HIST1H1D,-0.582
20,UUCAUGUCGAUAACUGUGG against KCNJ15,-0.324
21,UAAGUAGAUGGAGGACACC against MRGPRF,-2.16

row,Sequence,seed-corrected z-score
1,AUAGUAAUGCCGGAACAGC against GPR108,-2.74
2,UCAACAUUAGGUUUCUUAG against TAF9B,0.431
3,UGCUGCAAGAGGUUAUUCC against HAS1,0.441
4,UUAAGAUUGACCUUUCUCC against KIAA1755,-0.0251
5,UUGCGAACAAUAGGGUUAG against PZP,-0.222
6,UUGGAUACAAAGGAACAAC against DHX32,-0.291
7,UCUUGCUCCAAACCUGCUC against KLHL34,-0.143
8,UUGAAGACCACGUACAUGG against SLC35D3,-0.373
9,UUAGCUAGAGUUUUCAACC against MLLT11,0.312
10,UAACUUUUCCCUUAUUCAG against FAM90A3P,0.873
11,UGUUGUACAACGAUAGCCU against RELL1,-0.595
12,UAGUGUACUCUAGAGCCCG against PLEKHG4,0.519
13,CAAGUUUUUAUUAUCCUGC against EPHA10,-0.0524
14,UUAGUGAUAUUCUUGACAG against PSMD5,0.816
15,AAUGGUAGUAGCGGAAUCG against SLC12A6,-1.16
16,UUCGUGGUCUUGCAGAAGC against LY6D,-0.178
17,UUUGUUUCUACCAUUCCCA against PPIL1,-2.34
18,UUGCCUAUCUGGUUGAUGG against MATN1,-0.472
19,UUUCAUGCACCAACGGAUC against ABHD2,-2.24
20,UUGCUAUUCCUCCUGGUAG against IRF2BP2,-0.0854
21,AUGGUGUCAAGAAUAAGGC against ROPN1L,1.14

row,Sequence,seed-corrected z-score
1,AAAGGCCCAACAUCUGACU against ZDHHC8P1,0.314
2,AUAGGUCUGAAUGAGCUGC against PLCD3,-0.512
3,UCCGGAACAUAUGUUGUCG against TNFRSF11B,-0.942
4,UACCGGUCGAGGCUGAUCA against HRH2,-2.03
5,UUUCAUAAUUGUCUCACUG against MTHFD2,0.341
6,UCUCGUUCGGUAAUCUUCC against PPP2R2C,-0.613
7,AAUUUGACCUCAUCCAUUU against FAM47C,-0.798
8,UUCCUUCCUACUCAGGGUC against S100A5,-2.25
9,UACCAUAUUAUACACUUGC against STARD6,-0.0986
10,UCAUGUACGGCCUCUUCCC against CCDC8,0.173
11,AACUGGUUAUGGUAGUUGC against RMI2,-2.9
12,UUUCAUUGAAGCGGAAGCG against CRYGD,0.834
13,UGCUUUCUCAGGGCAGCUC against ZFP42,-0.0418
14,UCCUGCUUCAGUAAAUCUC against MRPL24,-2.37
15,AAUUUAAUAGUGUUUGUGC against PLPP4,0.11
16,UCAAUAUCCAGACCUGGUG against SF3A1,-2.88
17,UUCCUCAUGAGCACCAUCC against TEDDM1,0.185
18,UGAACUAUUGGAAUGUCUC against SEC11C,0.165
19,UCAUUUCUAAGACCGCAUG against HNRNPUL1,-0.605
20,UCCCGGGACAGCAUGUAGU against USP17L9P,0.146
21,UUUCAGAUAAGCACGAAGC against EIF3M,1.89
